# Values joined by “and” are separate entries in the source; they are usually repeats but may differ in a detail not shown here. Identical values can stand only once. Records with an inconclusive call do not appear. Where a structure was tested more than once in an assay, its records may differ in their call. Active and inactive are the calls of the source. Unless noted, the call rests on the fitted dose curve.
# How the values were obtained:
# [1] = target: Cytochrome P450 1A2 (Homo sapiens) (UniProt P05177); experiment: p450-cyp1a2 (AID 410); conditions: recombinant CYP1A2, luciferin-ME demethylation, luminescence; series mostly up to 57 µM; further: potency means the concentration at half of the fitted maximal effect;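 on activity change, negative = inhibition: -100% = full effect of reference inhibitor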
# Chain of Cytochrome P450 1A2 (Homo sapiens) (P05177 whole entry, looked up): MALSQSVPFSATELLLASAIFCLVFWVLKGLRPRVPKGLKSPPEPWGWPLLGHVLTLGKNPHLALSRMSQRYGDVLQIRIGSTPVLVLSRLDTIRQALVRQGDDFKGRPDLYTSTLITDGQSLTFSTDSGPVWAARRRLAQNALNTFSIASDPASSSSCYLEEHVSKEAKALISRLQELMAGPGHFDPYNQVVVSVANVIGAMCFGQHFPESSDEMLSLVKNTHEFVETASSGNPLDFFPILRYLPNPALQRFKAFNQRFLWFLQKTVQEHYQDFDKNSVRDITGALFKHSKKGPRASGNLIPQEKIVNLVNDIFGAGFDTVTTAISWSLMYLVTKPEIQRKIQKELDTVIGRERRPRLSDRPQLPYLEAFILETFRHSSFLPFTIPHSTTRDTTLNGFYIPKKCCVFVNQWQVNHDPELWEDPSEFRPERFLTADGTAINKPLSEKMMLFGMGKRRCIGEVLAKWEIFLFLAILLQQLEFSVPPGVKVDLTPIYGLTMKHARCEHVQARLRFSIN
# Outline: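 O-Demethylation of luciferin 6' methyl ether by human CYP1A2 is monitored as luciferase luminescence. Substrate sits at Km (100uM); enzyme is 20nM. Values are scaled to 57 uM furafylline as maximal inhibition.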
# [2] = NFAT Signaling Pathway (AID 444; active means well fitted curve in either direction with a large enough effect, not every such curve was filed as active;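 further: carbachol stimulus at about its EC50 of 1 µM final; on the % scale 0 is the no-effect control and ±100 the full control effect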); conditions: Jurkat NFAT-bla M1, carbachol, beta-lactamase ratio, 5 h
# Outline: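 Jurkat cells carrying an NFAT-driven β-lactamase reporter and co-transfected muscarinic M1 receptor were treated with compound plus carbachol (1 uM final, an EC50 level) for 5 h at 37 °C. CCF4 loading followed for 1 h at RT; 460/530 nm ratio gave %activity.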
# [3] = Stat Signaling Pathway (AID 446; active means well fitted curve in either direction with a large enough effect, not every such curve was filed as active;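 further: ME-180 cervical cancer cells given 40 pM IL-6 alongside compound; SIE-controlled beta-lactamase reporter measured as 460/530 nm FRET emission ratio; on the % scale 0 is the no-effect control and ±100 the full control effect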); conditions: ME-180 (cervical carcinoma) SIE beta-lactamase reporter, IL-6 stimulated, 5 h; at 38 µM (top of the series) unless noted
# Outline: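 FRET read-out (405 nm excitation, 460/530 nm emission) of a beta-lactamase reporter under a STAT-inducible element in ME-180 cervical carcinoma cells. Cells with compound receive 40 pM IL-6 for 5 h. Values are normalised to AC90 stimulation and AC90 JAK-inhibitor controls.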
# [4] = target: Glucocorticoid receptor (Homo sapiens) (UniProt P04150); experiment: GR-GFP Redistribution (AID 450;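 active means compounds whose dose series gives a full or clear partial fitted curve of increased nuclear translocation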; further: potency means the concentration at half of the fitted maximal effect); conditions: U2OS GR-GFP nuclear translocation, laser cytometry, 2 h
# Chain of Glucocorticoid receptor (Homo sapiens) (P04150 whole entry, looked up, the tested form may be a part): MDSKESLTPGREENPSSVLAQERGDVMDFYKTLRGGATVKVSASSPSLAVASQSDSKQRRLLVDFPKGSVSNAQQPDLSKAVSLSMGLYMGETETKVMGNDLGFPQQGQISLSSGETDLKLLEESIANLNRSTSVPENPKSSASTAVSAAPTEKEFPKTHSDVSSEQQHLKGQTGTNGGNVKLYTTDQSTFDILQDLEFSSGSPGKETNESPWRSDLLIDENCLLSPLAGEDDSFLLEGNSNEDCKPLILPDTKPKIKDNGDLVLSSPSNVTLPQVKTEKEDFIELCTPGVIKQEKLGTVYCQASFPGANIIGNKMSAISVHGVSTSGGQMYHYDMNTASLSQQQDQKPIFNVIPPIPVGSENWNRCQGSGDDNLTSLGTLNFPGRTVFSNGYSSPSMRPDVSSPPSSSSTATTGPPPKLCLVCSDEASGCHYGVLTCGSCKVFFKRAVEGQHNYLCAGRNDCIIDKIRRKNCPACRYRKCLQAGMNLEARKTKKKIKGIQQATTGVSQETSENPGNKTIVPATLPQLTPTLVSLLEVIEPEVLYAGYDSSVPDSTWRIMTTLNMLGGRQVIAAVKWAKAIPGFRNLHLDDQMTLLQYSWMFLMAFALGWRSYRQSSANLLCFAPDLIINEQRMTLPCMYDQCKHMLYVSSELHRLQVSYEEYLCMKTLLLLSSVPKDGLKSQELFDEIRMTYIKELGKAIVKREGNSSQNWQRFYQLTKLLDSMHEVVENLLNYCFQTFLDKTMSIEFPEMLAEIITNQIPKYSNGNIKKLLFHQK
# [5] = target: Glucocorticoid receptor (Homo sapiens) (UniProt P04150); experiment: GR-EFC Redistribution (AID 451); conditions: CHO-K1 GR-EFC translocation, beta-gal luminescence, 2 h; further: potency means the concentration at half of the fitted maximal effect
# Outline: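 CHO-K1 cells stably expressing nuclear-localized β-gal enzyme acceptor and GR fused C-terminally to the enzyme donor fragment; ligand-driven nuclear translocation restores β-gal by complementation. Compounds titrated up to 46 uM final, 2 h at 37 °C; luminescence read.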
# [6] = target: Mitogen-activated protein kinase 10 (Mus musculus) (UniProt Q61831); experiment: JNK3 AlphaScreen Assay (AID 530; active means well fitted curve in either direction with a large enough effect, not every such curve was filed as active;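 further: kinase came from lysate of stimulated human HepG2 cells; signal reports phosphorylation of biotinylated GST-cJun 1-79 at Ser73 with 10 µM ATP; on the % scale 0 is the no-effect control and ±100 the full control effect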); conditions: JNK3 lysate, c-Jun phosphorylation; series mostly up to 57.1 µM
# Outline: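 Phosphorylation of biotinylated GST-cJun(1-79) at Ser73 is measured by AlphaScreen proximity luminescence. Enzyme is JNK3 in HepG2 lysates activated with interleukin-1beta and tumor necrosis factor alpha; ATP is 10 uM final.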
# [7] = at 38 µM (top of the series) unless noted
Structure (SMILES),Potency [1],"activity change, negative = inhibition [2, 7]","activity, negative = inhibition [3]",Potency [4],Potency [5],outcome [6],"activity change, negative = inhibition ([2]; at 17.2 µM (top of the series))","activity change, negative = inhibition ([2]; at 38 µM (top of the series))"
NC/C=C\C(=O)O,inactive,4.38% (inactive) and -3.77% (inactive),22.6% (inactive) and 7.43% (inactive),> 46 µM (inactive),> 46 µM (inactive),inactive,–,–
NOCC(=O)O,inactive,-5.75% (inactive),4.25% (inactive),> 46 µM (inactive),> 46 µM (inactive),–,–,–
O=C(O)c1cc2cc(F)ccc2[nH]1,inactive,–,-0.809% [at 17.2 µM] (inactive),> 46 µM (inactive) and > 20.6 µM (inactive),> 46 µM (inactive),inactive,-6.32% (inactive),-3.11% (inactive)
N#C/C(=C\c1ccc(O)c(O)c1)C(=O)NCCCNC(=O)/C(C#N)=C/c1ccc(O)c(O)c1,inactive,7.05% (inactive),-7.91% (inactive),> 46 µM (inactive),> 46 µM (inactive),–,–,–
CNCCNS(=O)(=O)c1cccc2cnccc12,inactive,-11.3% (inactive),–,> 46 µM (inactive),> 46 µM (inactive),–,–,–
O=c1oc(Cl)c(Cl)c2ccccc12,1 µM (active),-53.3% (active),22.3% (active),> 46 µM (inactive),> 46 µM (inactive),inactive,–,–
S=C(S)N1CCCC1,31.6 µM (active) and 12.6 µM (active),-9.46% (inactive),7.91% (inactive),> 46 µM (inactive),> 46 µM (inactive),inactive,–,–
Cn1c(=O)c2[nH]c(C3CCCC3)nc2n(C)c1=O,12.6 µM (active),3.19% (inactive),–,> 46 µM (inactive),> 46 µM (inactive),–,–,–
Cc1nc(N=Nc2ccc(C(=O)O)cc2)c(COP(=O)(O)O)c(C=O)c1O,inactive,7.15% (inactive),-19.4% (inactive),> 46 µM (inactive),> 46 µM (inactive),inactive,–,–
CN1CCN(c2nc3cc(C(F)(F)F)ccc3n3cccc23)CC1,200 nM (active) and 39.8 nM (active),28.4% (inactive),–,> 46 µM (inactive),> 46 µM (inactive),–,–,–
CCN(CC)CCOC(=O)c1cc(Cl)c(N)cc1OC,12.6 µM (active),-3.84% (inactive),-0.802% (inactive),> 46 µM (inactive),> 46 µM (inactive),inactive,–,–
N=C(N)c1ccccc1,inactive,-2.62% (inactive),8.11% (inactive),–,–,inactive,–,–
CN1CCc2cc(Cl)c(O)cc2[C@@H](c2ccccc2)C1,–,–,–,> 46 µM (inactive),> 46 µM (inactive),–,–,–
C[N+](C)(C)CC=O,–,-6.7% (inactive),17.9% (inactive),> 46 µM (inactive),> 46 µM (inactive),inactive,–,–
Nc1ccc2c3c(cccc13)C(=O)NC2=O,1 µM (active),–,-25.5% (inactive),> 46 µM (inactive),> 46 µM (inactive),inactive,–,–
N[C@@H](CS(=O)O)C(=O)O,inactive,–,–,> 46 µM (inactive),> 46 µM (inactive),–,–,–
CCCn1c(=O)c(C)cn2nc(N)nc12,–,–,–,> 46 µM (inactive),> 46 µM (inactive),–,–,–
CCc1ccc2c(-c3cccc(Cl)c3)nc(=O)n(CC)c2n1,0.126 µM (active),–,–,> 46 µM (inactive),> 46 µM (inactive),inactive,–,–
Oc1cc(O)c2c(c1)O[C@H](c1ccc(O)c(O)c1)[C@@H](O)C2,inactive,–,–,> 46 µM (inactive),> 46 µM (inactive),–,–,–
CC[C@@H]1Cc2cc(O)ccc2C2=C1c1ccc(O)cc1C[C@H]2CC,–,–,–,> 46 µM (inactive),> 46 µM (inactive),–,–,–
CC[C@H](NC(=O)c1c(C)c(-c2ccccc2)nc2ccccc12)c1ccccc1,inactive and 7.94 µM (active),2.54% (inactive),–,> 46 µM (inactive),> 46 µM (inactive),inactive,–,–
COc1cc2c(CCNC(C)=O)c[nH]c2cc1O,31.6 µM (active),3.14% (inactive),–,> 46 µM (inactive),> 46 µM (inactive),inactive,–,–
CCCc1c(-c2ccc(O)cc2)nn(-c2ccc(O)cc2)c1-c1ccc(O)cc1,15.8 µM (active) and 20 µM (active),–,–,> 46 µM (inactive),> 46 µM (inactive),inactive,–,–

Structure (SMILES),Potency [1],"activity change, negative = inhibition [2, 7]","activity, negative = inhibition [3]",Potency [4],Potency [5],outcome [6],"activity change, negative = inhibition ([2]; at 17.2 µM (top of the series))","activity change, negative = inhibition ([2]; at 38 µM (top of the series))"
O=C(O)c1ccccc1Nc1cccc(OCc2ccc3ccccc3n2)c1,12.6 µM (active) and 1 µM (active),–,–,> 46 µM (inactive),> 46 µM (inactive),inactive,–,–
CCCCCCCCCCCCCCSCC(=O)O,inactive,–,-3.53% (inactive),> 46 µM (inactive),> 46 µM (inactive),inactive,–,–
O=C(OCCN1CCOCC1)C1(c2ccccc2)CCCCC1,31.6 µM (active),–,–,> 46 µM (inactive),> 46 µM (inactive),inactive,–,–
CCCCCC[C@@H]([C@@H](C)O)n1cnc2c(N)ncnc21,–,–,–,> 46 µM (inactive),> 46 µM (inactive),inactive,–,–
CN(C)CCCc1cc(C(=O)Nc2ccc(-c3ccncc3)cc2)ccc1O,39.8 µM (active),–,–,> 46 µM (inactive),> 46 µM (inactive),inactive,–,–
O=c1onc2cnc3ccccc3n12,12.6 µM (active) and 2.51 µM (active),1.27% (inactive),–,> 46 µM (inactive),> 46 µM (inactive),inactive,–,–
CC1CCN(CC[C@H]2CCCN2S(=O)(=O)c2cccc(O)c2)CC1,–,–,–,> 46 µM (inactive),> 46 µM (inactive),inactive,–,–
c1ccc(CN2CCC3(CCCc4ccccc43)CC2)cc1,–,-19.1% (inactive),-10.2% (inactive),> 46 µM (inactive),> 46 µM (inactive),inactive,–,–
CCCCCCN(CCCCCC)C(=O)Cc1c(-c2ccc(F)cc2)[nH]c2ccccc12,–,–,6.88% (inactive),> 46 µM (inactive),> 46 µM (inactive),inactive,–,–
CCCCOC(=O)NS(=O)(=O)c1sc(CC(C)C)cc1-c1ccc(Cn2c(CC)nc3c(C)cc(C)nc32)cc1,31.6 µM (active),–,–,> 46 µM (inactive),> 46 µM (inactive),inactive,–,–
CN(C)S(=O)(=O)c1ccc2c(c1)/C(=C/c1cc3c([nH]1)CCCC3)C(=O)N2,0.316 µM (active),–,-60.7% (active),–,> 46 µM (inactive),inactive,–,–
CCCCCCCC/C=C\CCCCCCCC(=O)NCCc1ccc(O)c(O)c1,20 µM (active),–,0.267% (inactive),> 46 µM (inactive),> 46 µM (inactive),–,–,–
N#C/C(=C\c1ccc(O)c(O)c1)C(=O)NCCc1ccccc1,10 µM (active),–,-24% (inactive),–,> 46 µM (inactive),–,–,–
NCCNS(=O)(=O)c1cccc2c(Cl)cccc12,–,–,–,> 46 µM (inactive),> 46 µM (inactive),inactive,–,–
Cc1nc(N=Nc2cc(S(=O)(=O)O)c3cc([N+](=O)[O-])cc(S(=O)(=O)O)c3c2)c(COP(=O)(O)O)c(C=O)c1O,39.8 µM (active),2.42% (inactive),–,> 46 µM (inactive),> 46 µM (inactive),inactive,–,–
COC(=O)[C@H](NC(=O)c1cc(-c2ccccc2)nc2ccccc12)c1ccccc1,–,–,–,> 46 µM (inactive),> 46 µM (inactive),–,–,–
O=C(O)C1CCNCC1,–,11.3% (inactive),-8.76% (inactive),> 46 µM (inactive),> 46 µM (inactive),inactive,–,–
NC[C@@H]1O[C@H](c2ccccc2)Cc2c1ccc(O)c2O,–,–,–,> 46 µM (inactive),> 46 µM (inactive),inactive,–,–
CCCC(=O)NCCc1c2n(c3ccc(OC)cc13)CCCc1ccccc1-2,–,-6.48% (inactive),–,> 46 µM (inactive),> 46 µM (inactive),inactive,–,–
C=C1C(=O)O[C@@H]2[C@H]3O[C@]3(C)CCC=C(C)CC[C@@H]12,10 µM (active),–,–,–,> 46 µM (inactive),inactive,–,–
C/C(=C\c1ccc(C(=O)O)cc1)c1ccc2c(c1)C(C)(C)CCC2(C)C,inactive,–,–,> 46 µM (inactive),> 46 µM (inactive),–,–,–
N[C@H](C(=O)O)[C@H](O)C(=O)O,–,–,–,> 46 µM (inactive),> 46 µM (inactive),inactive,–,–
CCCOC(=O)c1c(-c2ccccc2)nc(CC)c(C(=O)SCC)c1CCC,10 µM (active),–,-19.4% (inactive),> 46 µM (inactive),> 46 µM (inactive),–,–,–
